ALOX15B inhib: qHTS Assay for Inhibitors of 15-hLO-2 (15-human lipoxygenase 2); hit rate 0.56% among 110,000; purified 15hLO-2, xylenol orange hydroperoxide absorbance; Potency, µM (titrated, usually from 57.1 µM), actives largely listed as inhibitors; AID 881, 2007; further: nearly all actives have a fitted effect of over 60% in size
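Purified human 15hLO-2 (50 nM final) preincubated with compounds 15 min at room temperature in 25 mM Hepes pH 7.5, 0.01% Triton X-100, then 45 uM arachidonic acid added for 90 min; hydroperoxide detected via ferrous/xylenol orange, 573/405 nm absorbance ratio.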
PNC assembly inh: High Content Assay for Compounds that inhibit the Assembly of the Perinucleolar Compartment; PC3M PTB-GFP, PNC prevalence imaging, 16 h; stronger effect = lower value; activity change (PNC), negative = inhibition, % at 10 µM; hit rate 3.1% among 140,000; AID 2417, 2010;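 active means readout at or below -70, meaning at least 70% loss of cells showing the perinucleolar compartment, a nuclear body marking cancer cells; inconclusive means readout between -30 and a set limit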
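Compounds are pinned in duplicate onto adhered PC3M cells stably expressing GFP-tagged PTB and incubated 16 h at 37 C. Cells are then fixed, nuclei stained with Hoechst, and PNC-positive cells counted.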
12-hLO inh: qHTS Assay for Inhibitors of 12-hLO (12-human lipoxygenase). Polyunsaturated fatty acid lipoxygenase ALOX12 (Homo sapiens), P18054. purified 12-hLO, xylenol orange hydroperoxide absorbance. Potency, µM (highest dose often 57.1 µM), most hits filed as inhibitors. hit rate 0.12% among 150,000. AID 1452, 2008; further: nearly all actives have a fitted effect of over 55% in size
Target sequence (P18054 whole entry, looked up): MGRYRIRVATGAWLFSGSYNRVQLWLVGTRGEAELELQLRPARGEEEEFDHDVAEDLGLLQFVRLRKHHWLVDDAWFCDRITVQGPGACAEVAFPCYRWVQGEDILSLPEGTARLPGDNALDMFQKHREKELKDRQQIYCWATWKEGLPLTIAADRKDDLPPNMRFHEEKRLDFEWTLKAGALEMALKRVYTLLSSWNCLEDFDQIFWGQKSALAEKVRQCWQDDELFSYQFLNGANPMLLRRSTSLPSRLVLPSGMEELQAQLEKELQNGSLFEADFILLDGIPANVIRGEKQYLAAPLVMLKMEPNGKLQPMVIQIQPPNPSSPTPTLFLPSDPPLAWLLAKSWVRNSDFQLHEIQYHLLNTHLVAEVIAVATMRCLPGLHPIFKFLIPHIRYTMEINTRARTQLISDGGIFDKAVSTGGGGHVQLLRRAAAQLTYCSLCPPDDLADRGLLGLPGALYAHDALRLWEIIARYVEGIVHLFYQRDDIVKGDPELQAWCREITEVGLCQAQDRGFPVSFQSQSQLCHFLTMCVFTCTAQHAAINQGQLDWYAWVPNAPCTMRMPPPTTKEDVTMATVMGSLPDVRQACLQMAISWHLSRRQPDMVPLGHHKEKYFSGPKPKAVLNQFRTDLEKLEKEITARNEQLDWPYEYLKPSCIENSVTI
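Purified human 12hLO (150 nM), preincubated 15 min with compound, then 40 uM arachidonic acid for 30 min, room temperature, Hepes pH 7.0 with 0.01% Triton X-100. Hydroperoxide detected by ferrous iron/xylenol orange; 573/405 nm absorbance ratio gives reaction progress.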
IMPase cell inh: qHTS Assay for Identifying the Cell-Membrane Permeable IMPase Inhibitors | inhibition (IP1 accumulation), % at 46.1 µM | CHO-M1 cells, IP1 accumulation, HTRF TR-FRET ratio | 120,000 tested, under 10 active | AID 901, 2007; active means well fitted curve in the direction sought with a large enough effect in the signal ratio, not every such curve was filed as active; inconclusive means small, poorly fitted or top-dose-only effect, or a change in a side signal; inactive means no such curve, though single readings can be large or run the other way; the % refers to the signal ratio;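 further: cells stimulated with carbachol in lithium chloride buffer; higher means more IMPase inhibition seen as more IP1 and lower FRET ratio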
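CHO-M1 cells (CHO stably expressing M1 receptor), compound up to 46 uM final, stimulated with carbachol (50 uM as added) in buffer with 50mM LiCl, pH 7.4, 30 min at 37C. Cytosolic IP1 read by TR-FRET; AC50 from Hill fits.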
A number is an active result; - = inactive; ? = inconclusive; . = no result shown; [ ] = remark or other dose. This is a sample that favours compounds with a hit; in the whole collection about 3% have one here. Unless noted, the call rests on the fitted dose curve; in most records, active means well fitted curve in the direction sought with a large enough effect; inconclusive means small, poorly fitted or top-dose-only effect, or another doubt; inactive means no such curve, though single readings can be large; an effect the other way counts as inactive or inconclusive.

SMILES	ALOX15B inhib	PNC assembly inh	12-hLO inh	IMPase cell inh
Cn1nc(-c2ccc(Cl)cc2)c2cc(C(=O)NC3CC3)sc21	-	-86.0	-	-
Cc1cccc(-c2nc(=S)c3c(n2Cc2ccco2)CCCC3)c1	?	?	-	-
O=C(NN1C(=O)C2C3C=CC(C3)[C@H]2C1=O)c1cccnc1 (some centres not stated)	.	-97.5	-	-
COc1cccc(C2CC(=O)N3CN(c4ccccc4F)CSC3=C2C#N)c1 (configuration not stated)	?	-	-	-
C=CCn1c(=S)[nH]c2sc3c(c2c1=O)CCC3	.	-109	?	-
O=C(CCC1CCCCC1)NC1=NCCS1	.	-88.9	-	.
COC(=O)C(C(=O)Nc1ccc(OC)cc1)C1CCCCCC1 (configuration not stated)	-	-81	-	-
COC(=O)Cn1c(=NC(=O)C2COc3ccccc3O2)sc2cc(S(N)(=O)=O)ccc21 (configuration not stated)	.	-134	-	.
C/C(=N\NC(=S)NC1CCCCC1)c1ccccc1	.	-100	?	.
Cc1cccc(N=Nc2c(C)nn(-c3ccccc3)c2N)c1C	.	-134	-	.
COc1ccc(Oc2ccc(/C=C/C(=O)c3cccc(OC)c3)cc2[N+](=O)[O-])cc1	.	-	-	.
CC(C)(C)C(=O)[C@H]([C@@H](c1ccccc1)N1CCOCC1)N1CCOCC1	-[11.4 µM]	.	-[11.4 µM]	.
CC1C/C(=C\c2cccnc2)C(=O)/C(=C/c2cccnc2)C1 (configuration not stated)	.	-116	-	.
O=C(Oc1cccc2c(OC(=O)N3CCCC3)cccc12)N1CCCC1	.	-100.0	-	-
Cc1cc(N2CCN(S(=O)(=O)Cc3ccccc3)CC2)n2ncnc2n1	-[11.4 µM]	-99	-	-[1.84 µM]
Cc1ccccc1NC(=O)C1(C)Cc2ccccc2C(=O)O1 (configuration not stated)	.	-	-	-
CCOC(=O)c1cc(-c2ccc(OC(F)F)cc2)nc2c1c(=O)[nH]c(=O)n2C	.	-84.0	-	.
CCC(CC)NC(=O)CON=C1c2ccccc2-c2ccccc21	.	-81.2	-	-
Cc1ccc(-c2cc(C(=O)N/N=C/c3cccnc3)n[nH]2)o1	.	-106	-	.
NC(N)=N[C@@H]1C(O)[C@H](N=C(N)N)[C@@H](O)C(O)[C@H]1O (some centres not stated)	-[11.4 µM]	.	-[11.4 µM]	.
COc1cccc(-n2nnc3c(=O)n(CC(=O)N4CCCc5ccccc54)cnc32)c1	-	-	-	-
CC(=O)Nc1nc(-c2ccccc2)ns1	.	-100	-	-
CC(C)C(=O)NC(=S)Nc1ccc(S(=O)(=O)NC(C)(C)C)cc1	-	-107.4	-	-
COc1nc2c(C)cccc2cc1-c1noc(-c2ccncc2)n1	-	-	-	-
CSCCC1C(=O)OC2(C)CC(C)(C)NC(=S)N12 (configuration not stated)	.	-100.0	-	-
SMILES	ALOX15B inhib	PNC assembly inh	12-hLO inh	IMPase cell inh
CCCCS(=O)(=O)N1C2=NC(C(=O)OC)=C(C(=O)OC)[C@@H]3N(C)c4ccccc4[C@]23C[C@H]1C(=O)OC	.	.	-[11.4 µM]	.
Cc1ccccc1Oc1cc(-n2ncc(Cl)c(Cl)c2=O)ncn1	.	-86.5	-	.
O=C(Cl)c1c(Cl)cccc1Cl	-	.	-	.
COCC(=O)N1CCC2(CC1)CN(Cc1ccccc1OC)C2	-	.	-	.
CCC1(C)N([O-])C(C)=C(c2ccccc2)[N+]1=O (configuration not stated)	-	-88.3	-	-
CN(CCc1ccc(Cl)c(Cl)c1)C[C@@H](O)COc1ccc(NS(C)(=O)=O)cc1	-	.	-	-
O=C1CCN(Cc2nnnn2CC2CCCO2)c2ccccc2N1 (configuration not stated)	-	-	-	-
OC[C@@H]1O[C@@H](n2cnc3cncnc32)[C@@H](O)[C@H]1O	-	.	-	-
O=C1C2C3C=CC(C3)C2C(=O)N1c1cccc(N2C(=O)C3C4C=CC(C4)C3C2=O)n1 (configuration not stated)	-	-99	-	-
Cc1cc(C)cc(N(CC(=O)NCC2CCCO2)C(=O)CCC(=O)Nc2cc(C)on2)c1 (configuration not stated)	-	-82.1	-	-

Screening results (PubChem)
